N370S GC: qHTS Assay for Inhibitors and Activators of N370S glucocerebrosidase as a Potential Chaperone Treatment of Gaucher Disease. AID 2101, 2009. N370S GC spleen homogenate, 4MU-glucoside fluorescence. Potency, µM (top dose mostly 59.4 µM), most hits filed as inhibitors. 330,000 compounds, 0.092% hits
GLA spleen mod: qHTS Assay for Inhibitors and Activators of Human alpha-Galactosidase From Spleen Homogenate; Alpha-galactosidase A (Homo sapiens), P06280; human spleen homogenate, 4MU-alpha-Gal fluorescence, 40 min; Potency, µM (top dose mostly 80 µM), actives largely listed as inhibitors; 240,000 compounds, 0.008% hits; AID 2107, 2009
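Fluorogenic readout (Ex 365/Em 440 nm) of 4-methylumbelliferone released from 1 mM 4-MU-alpha-galactoside by spleen homogenate, 40 min at 37C, pH 5.0. Data normalized to no-enzyme and enzyme controls; Hill-equation AC50 from compound titrations.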
aGlu spleen mod: qHTS Assay for Inhibitors and Activators of Human alpha-Glucosidase From Spleen Homogenate; Lysosomal alpha-glucosidase (Homo sapiens), P10253; human spleen homogenate, 4-MU-alpha-glucoside fluorescence; Potency, µM (titrated, usually from 79.9 µM), actives largely listed as inhibitors; 240,000 compounds, 0.006% hits; AID 2112, 2009
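Human spleen homogenate (1 ug) with 4-methylumbelliferyl-alpha-D-glucopyranoside (1 mM final) in 50 mM citrate/phosphate pH 5.0, 0.01% Tween-20; 40 min at 37 C. Stopped at pH 10; 4-MU fluorescence Ex 365/Em 440 nm; AC50 by Hill fit.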
GAA glycogen mod: qHTS Assay for Inhibitors and Activators of Human alpha-Glucosidase Cleavage of Glycogen. recombinant GAA, glycogen substrate, Amplex Red glucose oxidase fluorescence. Potency, µM (top dose mostly 76.4 µM), actives largely listed as inhibitors. 300,000 compounds, 0.38% hits. Lysosomal alpha-glucosidase (Homo sapiens), P10253;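 note: the screen sought inhibitors and activators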
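Recombinant human alpha-glucosidase (4 nM final) hydrolysed bovine liver glycogen (30 ug) for 40 min at 37 C in pH 5.0 citrate/phosphate with 0.01% Tween-20. Released glucose detected by glucose oxidase/Amplex Red, Ex 573/Em 610 nm. Compounds up to 77 uM; AC50 from Hill fits.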
GAA inhib: qHTS Assay for Inhibitors of Human alpha-Glucosidase as a Potential Chaperone Treatment of Pompe Disease | Lysosomal alpha-glucosidase (Homo sapiens), P10253 | purified human GAA, 4-MU-alpha-glucoside fluorescence | Potency, µM (doses to about 76.9 µM), actives largely listed as inhibitors | 200,000 compounds, 0.005% hits | AID 1466, 2008
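Enzyme (4 nM final) mixed with compound (up to 77 uM), then 4-MU-alpha-D-pyranoside (400 uM final) added; 20 min at room temperature, pH 5.0. Reaction stopped at pH 10, fluorescence read, AC50 derived by Hill fit.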
GLA inh pH 4.5: qHTS Assay for Inhibitors of Human alpha-Galactosidase at pH 4.5; Alpha-galactosidase A (Homo sapiens), P06280; purified enzyme, 4-MU-alpha-Gal fluorescence, pH 4.5; activity change, negative = inhibition, % at 105 µM; 230,000 tested, under 10 active; AID 1467, 2008
Target sequence (P06280 whole entry, looked up): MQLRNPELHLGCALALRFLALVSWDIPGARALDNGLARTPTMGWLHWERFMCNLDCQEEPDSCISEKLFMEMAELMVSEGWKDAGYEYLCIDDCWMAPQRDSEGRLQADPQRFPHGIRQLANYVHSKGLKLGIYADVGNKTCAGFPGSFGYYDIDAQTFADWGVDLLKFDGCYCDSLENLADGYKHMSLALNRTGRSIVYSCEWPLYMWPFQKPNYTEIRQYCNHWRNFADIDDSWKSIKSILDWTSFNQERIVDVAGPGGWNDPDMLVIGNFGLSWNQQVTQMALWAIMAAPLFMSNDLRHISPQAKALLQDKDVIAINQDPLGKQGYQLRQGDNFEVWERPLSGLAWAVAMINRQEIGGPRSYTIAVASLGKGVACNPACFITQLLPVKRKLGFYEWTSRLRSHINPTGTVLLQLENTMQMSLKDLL
Numbers stand for hits; i = inactive; ? = inconclusive; nt = no result given; [ ] = remark or other dose. Only some compounds are listed: those with a hit (about 0.43% of all), similar ones and a draw of the others. Calls come from the whole dose curve; as a rule, active = well fitted curve in the direction sought with a large enough effect; inconclusive = small, poorly fitted or top-dose-only effect, or another doubt; inactive = no such curve, though single readings can be large; an effect the other way counts as inactive or inconclusive.

SMILES	N370S GC	GLA spleen mod	aGlu spleen mod	GAA glycogen mod	GAA inhib	GLA inh pH 4.5
Cc1nnsc1C(=O)NNS(=O)(=O)c1ccccc1	i	i	i	28µM	i	i
CCn1c(CNC(=O)c2ccc(OC)cc2)nnc1SCC(=O)Nc1cccc(C)c1	nt	nt	nt	i	nt	nt
COc1ccccc1CNC(=O)Nc1cccs1	i	i	i	28µM	i	i
COc1cc(NC(=S)NC(C)=O)ccc1NC(=O)C(C)C	i	i	i	i	i	i
CCOc1ccc(NC(=O)N2CCC(CN3CCc4ccccc4C3)CC2)cc1	nt	nt	nt	50.1µM	nt	nt
O=C(NNC(=O)c1cccs1)c1ccco1	i	i	i	i	?	i
CCn1c(SCC(=O)c2ccc(O)c(O)c2)nnc1-c1ccc(C)cc1	i	i	i	12µM	i	i
CN1c2cccc3cccc(c23)N(C)C1c1cccs1	i	i	i	?	i	i
Oc1ccc(/C=N/Nc2nc(-c3cccnc3)nc3ccccc23)c(O)c1	i	i	i	?	nt	i
C#CCOCCOCCOCCNc1nc(N2CCOCC2)nc(N2CCN(C(=O)CCCCCCCCCCNC(=O)[C@@H]([C@H](C)CC)n3cc(CCCCCN)nn3)CC2)n1	i	nt	nt	nt	nt	nt
Oc1ccc(-c2csc(Nc3ncccn3)n2)c(O)c1	i	i	i	i	i	i
Fc1ccccc1NC(=S)NNc1ncc(C(F)(F)F)cc1Cl	i	i	i	28µM	i	i
COc1cc(/C=N/Nc2ccccc2C(F)(F)F)ccc1O	i	i	?	35µM	i	i
CCOC(=O)c1c(C)n(C)c2ccc(O)c(CN(C)C)c12	i	i	i	25µM	i	i
CN=c1scc(C)n1/N=C/c1ccc(O)c(O)c1O	nt	i	i	11.2µM	i	i
Nc1cc(S(=O)(=O)c2ccc(O)c(N)c2)ccc1O	i	i	i	7.9µM	nt	i
Cc1ccc(S(=O)(=O)Nc2nc(C)c(NC(=O)OCCCl)s2)cc1	i	i	i	22µM	i	i
Cc1nc(C#N)c(N/N=C/c2cccc(Cl)c2)o1	i	i	i	32µM	i	i
Cc1cc(NC(=O)c2c(F)cccc2Cl)no1	i	i	i	i	i	i
CC(=O)N1CCN(S(=O)(=O)c2ccc3c(c2)CC(=O)N3)CC1	nt	nt	nt	12µM	nt	nt
Cc1c(N=Cc2nc3ccccc3n2C)c(=O)n(-c2ccccc2)n1C	i	i	i	11.2µM	i	i
CC(=O)c1ccc2c3c(ccc(O)c13)CC2	i	i	i	31.4µM	i	i
O=C(CC1SC(=O)N(c2ccccc2)C1=O)Nc1cccc2ccccc12 (configuration not stated)	i	i	i	?	nt	i
CCOC(=O)c1c(OCC)[nH]c2c1cc(O)c1ccccc12	?	i	i	25µM	i	i
Cc1ccc(O)c(Nc2c3ccccc3nc3ccccc23)c1	?	nt	nt	11µM	nt	nt
SMILES	N370S GC	GLA spleen mod	aGlu spleen mod	GAA glycogen mod	GAA inhib	GLA inh pH 4.5
O=c1nc(/C=C/c2ccc(O)c(O)c2)oc2ccccc12	i	i	i	7.08µM	nt	i
CCOC(=O)/C(=N\Nc1cccc(C(F)(F)F)c1)N1CCOCC1	i	i	i	?	i	i
CCOC(=O)c1sc(-c2ccc(Br)cc2)cc1N	i[12.8 µM]	i	i	i	i	i
Cc1cccc(OCC(=O)Nc2ccc3nc(Nc4cccc(Cl)c4)cc(C)c3c2)c1	nt	nt	nt	i	nt	nt
COc1ccc(CCNC(=O)c2cc3sccc3n2Cc2ccc(Cl)cc2)cc1OC	nt	nt	nt	i	nt	nt
COc1cc(Cl)ccc1NC(=S)N(CCCN1CCOCC1)Cc1cn(C)c2ccccc12	7.1µM	i	i	i	i	i
COc1ccc(NC(=O)c2csnn2)cc1Cl	nt	nt	nt	i	nt	nt
CC(=O)/C(=N/Nc1ccccc1)N1CCOCC1	i	i	i	10µM	i	i
C(=Nc1cccc2c(N=Cc3ccco3)cccc12)c1ccco1	i	i	i	14µM	i	i
O=C(NNc1cccc(Cl)n1)c1c(Cl)cccc1Cl	i	i	i	8.91µM	i	i
CCOC(=O)c1cnc2nc(NCc3cccc(Br)c3)[nH]n2c1=O	nt	nt	nt	i	nt	nt
CC1=C(C(=O)Nc2cccnc2)C(c2ccc(C)cc2)n2nc(SCc3ccccc3F)nc2N1 (configuration not stated)	nt	nt	nt	i	nt	nt
O=C(/C=N/O)NCCCCNC(=O)/C=N/O	i[12.8 µM]	i[17.5 µM]	i[17.4 µM]	nt	nt	nt
CN1CCN(C2Cc3ccccc3Sc3ccc(Cl)cc32)CC1 (configuration not stated)	?	i	i	nt	nt	i
Nc1ccccc1C(=O)Nc1cccc(C(=O)O)c1	i	i	i	i	i	i
O=C(NCC1CCCO1)NC1(C(F)(F)F)Oc2ccccc2O1 (configuration not stated)	i	i	i	i	i	i
C[C@@H](c1ccccc1)N1C(=O)[C@H]2[C@@H]3[C@H](O)[C@H](O)CC(=O)[C@H]3CC[C@H]2C1=O	i[12.8 µM]	?	i[17.4 µM]	nt	nt	nt
COc1cccc(/C=N/c2oc(-c3ccccc3)cc2C#N)c1O	i	i	i	28µM	i	i
CCOc1ccc2c(c1)-c1c(ssc1=S)C(C)(C)N2	i	i	?	20µM	i	i
Nc1ccc2nc(N3CCOCC3)sc2c1	i	i	i	6.26µM	i	i
COC1=C/C(=C/c2c(N)n3c(nc2=O)sc2cc(S(C)(=O)=O)ccc23)C=CC1=O	i	i	i	i	nt	i
CC(C)(C)C(=O)Nc1sc(-c2ccccc2)cc1C(=O)O	i	i	i	i	nt	i
Cc1ccc(CNc2nc(C)nc3sc4c(c23)CCC4)cc1	i	i	i	i	i	i
C=CCc1c(C)nc(-c2ccccc2)nc1N/N=C(\C)c1ccccc1	10µM	i	i	?	i	i
O=C1CC(N2CCN(c3ccc(O)cc3)CC2)C(=O)N1Cc1cccs1 (configuration not stated)	i	i	i	6.3µM	i	i
COc1ccc(/C=N/Nc2nonc2N)cc1OC	i	i	i	15.8µM	i	i
O=C(Nc1ccc(Cl)c(Cl)c1)N(CCCN1CCOCC1)Cc1cccs1	13µM	i	i	i	i	i
C=C(C)c1cccc(C(C)(C)NC(=O)Nc2cccnc2)c1	22.4µM	nt	nt	i	nt	nt
